Assay results: ChEMBL document CHEMBL4513216, “Probing the Open Global Health Chemical Diversity Library for Multistage-Active Starting Points for Next-Generation Antimalarials” (ACS Infect Dis, 2020)
About 2,700 (4%) of roughly 68,000 compounds showed an effect of 50% or more. The sample as a whole holds a higher share of strong results than the screen did.

These compounds were tested on Plasmodium berghei (assay: Screen against P. berghei liver stage (PbLuc), transformed with Luciferase, at 2uM). Conditions: tested at 2 uM.
Type: functional, HepG2

Row | Structure (SMILES) | INHIBITION [%]
1 | CNC(=O)[C@@H]1COC[C@H]2CN(C(=O)c3ccc(OC)cc3)C[C@H]21 | 51.36
2 | Cc1cc2c(cc1Cl)C=CC1(CCN(CC(=O)N3CCOCC3)CC1)O2 | -4.78
3 | COc1ccccc1C(C)CC(=O)N1CCN(S(N)(=O)=O)CC1 (centres undefined) | 50.46
4 | CS(=O)(=O)Cc1nc(CNc2c(F)cc(F)cc2F)cs1 | 1.42
5 | CS(=O)(=O)NCc1n[nH]c2c1CCN(C(=O)c1ccsc1)C2 | 19.56
6 | CC(C)c1nnc2n1CCN(Cc1nc3c(F)cccc3[nH]1)C2 | 45.4
7 | CC(C)c1nn(CC(=O)N2CCCC2)c(=O)c2c1cnn2C(C)(C)C | -10.09
8 | CC(C)NC(=O)N1Cc2nccn2CC(COc2cccnc2)C1 (centres undefined) | 27.08
9 | CC(NCC1CCN(CCO)CC1)c1ccc(C(F)(F)F)cc1 (centres undefined) | 55.39
10 | CN(Cc1ccccc1)C(=O)[C@@H]1Cc2[nH]cnc2CN1C | 4.59
11 | Cc1nnc(CN(Cc2cccc(Br)c2)C2CC2)o1 | -21.25
12 | CS(=O)(=O)Cc1ccc(CNC(=O)c2cccnc2O)cc1 | -4.5
13 | Cc1cnn(C2CN(CC(O)COc3ccc(C#N)cc3)C2)c1 (centres undefined) | -2.84
14 | COc1ccccc1CCNC(=O)N1CCCC(c2nncn2C)C1 (centres undefined) | 18.59
15 | CCC(O)CN1CCN(C(=O)c2cccn2Cc2ccncc2)CC1 (centres undefined) | -21.72
16 | Cc1nn(C)cc1CN1C[C@H]2CC[C@@H](C1)N(Cc1c(C)noc1C)C2=O | 35.46
17 | CCCC(=O)N1C[C@@H]2CCN(c3cnccn3)C[C@@H]2C1 | 50.72
18 | CCN(Cc1cccc(-c2ccncc2)c1)S(N)(=O)=O | 20.14
19 | CCN(CCNC(=O)Nc1nnc(C)s1)C(=O)OC(C)(C)C | 57.98
20 | O=C(Nc1ccccc1)N1CC(C(=O)N2CCCC2)C2(CCOCC2)C1 (centres undefined) | 51.72
21 | O=C(CC1CCCCC1)N1CCOCC1CO (centres undefined) | 18.81
22 | c1cc2nccc(CC3CCCN(C4CCOCC4)CC3)c2cn1 (centres undefined) | 24.56
23 | CNC(=O)CN1CCOCC2(CN(CCC(F)(F)F)CCO2)C1 (centres undefined) | 53.46
24 | CC1CCCN(C(=O)Cn2cc(I)cn2)C1 (centres undefined) | 37.18
25 | c1cnn(-c2ccc(CCNC3CCN(C4CC4)C3)cc2)c1 (centres undefined) | 27.73
26 | CC(C)C(Sc1ccccc1)C(=O)N(C)Cc1nnc2n1CCC2 (centres undefined) | 64.39
27 | CC(=O)NCCNC(=O)c1cnc(-c2ccccc2)nc1 | 19.47

Row | Structure (SMILES) | INHIBITION [%]
28 | Cc1ncnc2c1CCN(Cc1cccs1)CC2 | -8.24
29 | O=C(c1n[nH]c2c1CN(C1CCOCC1)CC2)N1CCCC1 | 30.95
30 | CCOCC(=O)N1C[C@@H]2CC[C@H]1CN(C(=O)c1ccncc1)C2 | -3.87
31 | CCc1nc(CN2CCN(C(C)c3nc(C4CC4)no3)CC2)no1 (centres undefined) | 13.91
32 | COc1ccc(CC(=O)N2CCCN(c3ccc(C#N)cc3)CC2)cc1 | -28.34
33 | Cc1cncc(C(=O)N2CCO[C@H]3[C@H](Oc4ccccn4)CC[C@@H]32)c1 | 28.88
34 | COCc1cccc(NC(C(N)=O)c2ccc(Br)cc2)c1 (centres undefined) | 0.53
35 | Cn1cnc2ccc(NC(=O)CCCn3cccn3)cc2c1=O | 25.61
36 | CC(Cn1cccn1)NCCCc1nc(-c2cccs2)no1 (centres undefined) | 21.39
37 | COC(=O)[C@@H]1Cc2ncn(C)c2CN1S(=O)(=O)c1ccc(Cl)cc1 | 57.85
38 | CN(C)C(=O)C1(CCCc2ccncc2)CCCN1 (centres undefined) | 54.82
39 | Cc1oncc1C(=O)N1CCc2ncnc(-c3cnn(C)c3)c2CC1 | 33.74
40 | O=C(COc1cccc2c1CCC2=O)NCc1ccccc1Cl | -21.15
41 | CN(Cc1ccco1)[C@@H]1CN(Cc2ccncc2)C[C@@H]2CCCO[C@@H]21 | 60.93
42 | Cc1cccc(N2CCCC3(C2)CN(S(C)(=O)=O)CCO3)c1 (centres undefined) | -51.66
43 | O=C(CN1CCN(c2ncccn2)[C@@H]2CS(=O)(=O)C[C@@H]21)N1CCCCC1 | 14.19
44 | CCOCCCNC(=O)C1(C)CCC(=O)N1Cc1ccccc1F (centres undefined) | 15.96
45 | COc1ccc(Cl)cc1C(=O)NCC1CCN(C(=O)c2ccoc2)CC1 | 17.33
46 | CC1c2ncc(COCC3CC3)n2CCN1C(=O)c1ccnn1C (centres undefined) | 21.67
47 | CC(C)OC(=O)c1ccc(Cl)c(NC(=O)NCCN2CCOCC2)c1 | 50.94
48 | CN(Cc1cnn(C)c1)C(=O)C1COc2ccccc2C1 (centres undefined) | -11.77
49 | Cc1ccccc1C(=O)Nc1cnn(CC(=O)NC2CCCC2)c1 | -24.24
50 | CC(CNC(=O)CCCc1ccccn1)c1ccsc1 (centres undefined) | 18.85
51 | Cc1cc(N2CCN(CCO)CC2)nc(-c2ccncc2)n1 | 1.22
52 | CC(NC(=O)NCCn1ccnc1)c1ccc2c(c1)OCCCO2 (centres undefined) | -16.99
53 | CC(Cn1cncn1)NCc1csc2c1CCCC2 (centres undefined) | 26.75
54 | N#CC1(C(=O)NCC2CCC3(CCNCC3)O2)CC1 (centres undefined) | 49.07
